Bioassay records from PubChem BioAssay.
beta cell repl: inducers of beta-cell replication in MIN6 cells. MIN6 cells proliferation, ATPlite luminescence, 48 h; cells starved in 0.2% serum; 100% = growth in 10% serum. proliferation, % at 10 µM. hit rate 0.29% among 330,000. AID 2380;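 active means compounds whose signal lies at least 3.5 SD above the mean of all wells on their plate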;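 further: 0% = DMSO-treated cells in low-serum medium and 100% = 10% serum control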
NR3A LBD binder: modulators (binders) of human NR3A ligand-binding domain | NR3A LBD differential scanning fluorimetry, Tm shift; 0% = protein alone, 100% = glycine-bound protein | Tm shift relative to glycine control, % at 25 µM | hit rate 2.5% among 340,000 | AID 1259313;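 active means melting temperature shift of at least 10% of the positive control shift, at one fixed dose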
FAS-TE inh: FAS thioesterase (human) inhibition; P49327; recombinant FAS-TE, OMFH fluorogenic substrate, fluorescence endpoint; inhibition, % at 15 µM; hit rate 0.67% among 360,000;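 active means compounds whose normalised, plate-corrected inhibition of enzyme fluorescence in the single-dose primary screen is 50% or more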;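 further: 0% = DMSO with enzyme and 100% = substrate without enzyme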
MPTP block: permeability transition pore inhibition; hit rate 1.4% among 360,000; isolated mouse mitochondria, Ca2+ swelling absorbance, 30 min; inhibition, % at 10 µM; AID 602449;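 active means inhibition of 50% or more, scaled per plate between neutral and stimulator controls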;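 further: 0% = DMSO wells given calcium and 100% = 1 mM EGTA wells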
p-CIP stab down: compounds decreasing mouse p/CIP protein stability; F442A p/CIP-EGFP cells, EGFP fluorescence, 16 h; decrease of EGFP signal, % at 10 µM; Q05BA5; hit rate 0.01% among 290,000;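 active means EGFP signal decrease of at least 30% at 10 µM or well 3 SD below plate mean, unless failing retest; inactive means the rest, including hits failing retest or dose response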
MPTP counter: mitochondrial membrane potential, counter-screen; shares compounds with MPTP block; isolated mitochondria, Rhodamine 123 fluorescence; inhibition, % at 10 µM; hit rate 78% among 5,000; in the data active means inhibition above about 22%;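 further: 0% = DMSO vehicle and 100% = positive control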
MPTP abs DR: dose response confirmation of mitochondrial permeability transition pore inhibitors; hit rate 58% among 780; IC50, µM; isolated mitochondria swelling, absorbance; AID 651561; shares compounds with MPTP block; in the data active means IC50 below about 20 µM
MPTP counter DR: counter-screen for mitochondrial permeability transition pore inhibitors, dose response; IC50, µM; isolated mitochondria counterscreen, fluorescence read-out; hit rate 49% among 780; shares compounds with MPTP block; in the data active means IC50 below about 80 µM
* = called active by the depositor; i = inactive; / = no result shown. An excerpt weighted towards active compounds, which were near 4.1% of everything screened.

SMILES	beta cell repl	NR3A LBD binder	FAS-TE inh	MPTP block	p-CIP stab down	MPTP counter	others
CCCCN(C(=O)c1ccc2c(c1)OCCO2)c1c(N)n(CC(C)C)c(=O)[nH]c1=O	-4.9	0.8	-6.1	-1.3	/	/
CCc1ccc(C(=O)NCc2ccc(Cl)cc2)cc1	0.0	5.3	6.8	2.1	0.1	/
COc1ccc(C=CC(=O)c2ccc(OC)c(OC)c2O)cc1OC	/	2.2	-5.6	-0.7	/	/
CNC(=S)N/N=C/c1c(C)nn(-c2ccccc2)c1Cl	-1.8	-4.8	1.8	0.4	1.4	/
CC(C)(C)c1ccc(NC(=O)Nc2ccc(F)cc2)cc1	-4.6	14.4*	9.8	98.6*	-3.7	88.3*
O=c1[nH]c(/C=C/c2ccc([N+](=O)[O-])cc2)c([N+](=O)[O-])c(=O)[nH]1	-0.7	-3.4	1.7	-1.1	0.3	/
Cc1ccc2c(c1)N/C(=C(\C=C(/Cl)[N+](=O)[O-])[N+](=O)[O-])N2	-5.2	/	/	/	-9.8	/
CCc1ccc(NC(=O)Nc2cccs2)cc1	-7.0	9.4	-1.3	-4.8	-15.6	/
CCc1nc2ccc(C(=O)NCCN(C)C)cn2c1N(CC)CCOC	/	/	-7.5	-0.6	/	/
COc1cccc(NC(=O)N2CCc3nc(NCc4cccc(Oc5ccccc5)c4)ncc3C2)c1	/	/	-1.9	1.9	/	/
O=C(Nc1ccc2ccccc2c1)c1cn(-c2ccccc2)nc1-c1cccs1	-5.3	24.7*	29.9	69.6*	-0.7	70.4*
COc1ccc(C(=O)N2CCCCC2c2cc(C(=O)NCc3ccc(F)cc3)no2)cc1 (stereo unspecified)	/	/	4.9	1.4	/	/
COc1ccc(Cl)cc1NC(=S)NCCSc1ccc(C)cc1	-6.4	25.4*	19.2	82.1*	-3.2	81.1*
CC1(C(=O)NS(=O)(=O)c2ccc(Br)cc2)CCN1C(=O)CCc1cccs1 (stereo unspecified)	/	/	-1.1	-1.3	/	/
CCOc1ccc(-n2c(SCC(=O)Nc3ccc4c(c3)OCO4)nc3c(c2=O)SCC3)cc1	/	-1.6	1.4	0.1	-4.0	/
CCCCCCCCCn1c2c(c(=N)c3c1CCC3)CCCC2	-5.5	-20.7	10.6	103.6*	-36.7	101.2*
NCCc1c(-c2ccccc2)n(-c2ccccc2)c2ccccc12	-5.5	-3.8	-73.6	78.8*	-3.5	-13.9
S=C(NCc1ccc(Cl)cc1)Nc1ccncc1	-7.6	-1.2	-2.8	98.3*	-38.0	102.9*
S=C(NCc1cccs1)Nc1cc(Cl)cc(Cl)c1	-6.4	12.1*	33.8	89.5*	7.6	78.2*
COc1ccc(-c2noc(CCC(=O)NCCCN3CCN(c4ccc(F)cc4)CC3)n2)cc1	-3.2	-2.2	-2.9	23.3	-3.2	/
CC(C)c1c(C(=O)Nc2ccccc2)c(-c2ccccc2)c(-c2ccc(F)cc2)n1CC[C@@H](O)C[C@@H](O)CC(=O)O	/	/	0.5	/	/	/
CCOC(=O)c1ccc(S(=O)(=O)N2CCN(S(=O)(=O)CC)CC2)cc1	-2.4	3.1	-5.5	60.3*	-2.8	-0.5	MPTP abs DR=>100;MPTP counter DR=>80
Cc1cccc(Nc2nc(N)c([N+](=O)[O-])c(N3CC(C)CC(C)C3)n2)c1 (stereo unspecified)	-5.6	5.1	38.1	56.0*	1.3	-6.5	MPTP abs DR=>100;MPTP counter DR=62.7*
CCCCCOc1ccc(Br)cc1/C(C)=N/NC1=NCCN1	-3.1	2.4	-176.1	92.9*	-4.3	24.2*
O=C(N/N=C/c1ccc([N+](=O)[O-])cc1)c1cc(-c2ccc3c(c2)OCO3)n[nH]1	-1.7	2.4	-3.6	-0.6	-2.7	/
SMILES	beta cell repl	NR3A LBD binder	FAS-TE inh	MPTP block	p-CIP stab down	MPTP counter	others
COc1ccc(-c2nc(-n3c(C)c(C(C)=O)c(C(C)=O)c3C)sc2C)cc1	-1.0	-3.9	0.8	1.6	-16.5	/
COc1cc(/C=C2\SC(=S)N(CC(=O)Nc3cccnc3)C2=O)cc(OC)c1OC	-3.2	-7.9	8.6	10.8	-18.9	/
Cc1cccc(C)c1NC(=S)NCCSc1ccc(Cl)cc1	-6.8	-4.8	35.6	82.1*	-3.7	86.3*
NC(N)=NCCCC(NC(=O)c1ccccc1)C(=O)Nc1ccc2ccccc2c1 (stereo unspecified)	0.1	4.6	5.7	81.2*	/	-17.7	MPTP abs DR=8.71*;MPTP counter DR=>80
COc1ccc(Cl)cc1NC(=O)c1ccco1	-2.3	-0.3	0.6	79.8*	-5.4	0.8	MPTP abs DR=i;MPTP counter DR=>80
O=C(N/N=C/c1cc(Cl)ccc1O)c1ccc(Br)cc1	/	7.9	12.1	92.5*	0.4	63.9*
O=C(Nc1ccc([N+](=O)[O-])cc1)Nc1ccon1	-4.7	-2.7	1.3	57.7*	-3.5	98.5*
